# Assay results reported in PubChem BioAssay.
# Calls of active or inactive are those of the source. Unless noted, how the calls were made is not given here.
# Tests used:
# [1] = anti-His antibody binders, primary screen, artefact control for SMM control protein annotation, biochemical, small-molecule microarray, 635 nm fluorescence (AID 1128); conditions: anti-His Alexa647 antibody binding, higher = more signal;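 further: score merges feature fluorescence with signal-to-noise for each printed compound spot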
# [2] = test system: Human papillomavirus type 1a E7 protein (residues 1-88); experiment: HPV1a E7 small-molecule binders, primary screen, biochemical, small-molecule microarray, residues 1-88, 635 nm (AID 1129); conditions: small-molecule microarray binding, fluorescence 635 nm; higher = more signal
# [3] = biological target: Focal adhesion kinase 1 (Homo sapiens) (UniProt Q05397); experiment: small-molecule microarray binders of FAK, primary screen, biochemical, 635/667 nm fluorescence, BSA, DTT (AID 1130); conditions: PTK2 binding, 635 nm fluorescence, higher = more signal;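 further: composite of spot emission at 667 nm and signal to noise over triplicate slides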
# Focal adhesion kinase 1 (Homo sapiens), sequence (Q05397 whole entry, looked up): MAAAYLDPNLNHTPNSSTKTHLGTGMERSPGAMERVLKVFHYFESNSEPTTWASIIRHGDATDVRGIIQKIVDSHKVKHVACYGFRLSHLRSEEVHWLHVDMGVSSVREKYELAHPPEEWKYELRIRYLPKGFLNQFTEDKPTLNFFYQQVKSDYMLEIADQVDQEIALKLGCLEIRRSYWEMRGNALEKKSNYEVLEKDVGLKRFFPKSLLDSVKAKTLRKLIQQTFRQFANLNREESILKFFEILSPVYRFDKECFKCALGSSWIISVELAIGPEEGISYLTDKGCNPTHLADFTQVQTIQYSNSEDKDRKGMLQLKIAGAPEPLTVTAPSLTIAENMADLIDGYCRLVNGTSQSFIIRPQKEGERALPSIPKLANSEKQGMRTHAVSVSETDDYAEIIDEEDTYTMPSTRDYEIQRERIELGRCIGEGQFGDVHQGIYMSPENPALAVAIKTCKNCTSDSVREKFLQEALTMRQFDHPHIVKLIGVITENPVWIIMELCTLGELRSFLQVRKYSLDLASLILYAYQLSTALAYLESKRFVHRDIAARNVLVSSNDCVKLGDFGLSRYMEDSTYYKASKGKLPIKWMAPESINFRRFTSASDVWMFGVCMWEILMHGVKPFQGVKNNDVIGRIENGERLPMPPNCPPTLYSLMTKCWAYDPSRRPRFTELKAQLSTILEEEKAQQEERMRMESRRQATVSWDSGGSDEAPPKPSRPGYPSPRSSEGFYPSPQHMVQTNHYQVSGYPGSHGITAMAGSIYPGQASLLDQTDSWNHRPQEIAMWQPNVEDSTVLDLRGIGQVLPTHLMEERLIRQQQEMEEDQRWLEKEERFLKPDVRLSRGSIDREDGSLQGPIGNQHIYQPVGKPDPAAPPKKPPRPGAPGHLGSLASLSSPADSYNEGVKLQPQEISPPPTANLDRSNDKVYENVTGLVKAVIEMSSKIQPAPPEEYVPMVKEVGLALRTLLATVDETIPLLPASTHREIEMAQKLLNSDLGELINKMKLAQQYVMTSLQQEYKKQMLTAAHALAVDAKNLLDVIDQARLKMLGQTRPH
# [4] = test system: Fibrinogen (Alexa647-labelled); experiment: fibrinogen binders on compound microarrays, profiling panel, artefact control for SMM control-protein annotation, biochemical, small-molecule microarray, 635/667 nm fluorescence (AID 1131); conditions: fibrinogen-A647 binding fluorescence, higher = more signal;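 further: z-score merges 667 nm fluorescence with per-spot signal-to-noise over triplicate slides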
# [5] = biological target: Follistatin (Homo sapiens) (UniProt P19883); experiment: follistatin binders on small-molecule microarrays, primary screen, biochemical, small-molecule microarray, 635/667 nm fluorescence (AID 1132); conditions: FST binding, 635 nm fluorescence, higher = more signal
# Follistatin (Homo sapiens), sequence (P19883 whole entry, looked up): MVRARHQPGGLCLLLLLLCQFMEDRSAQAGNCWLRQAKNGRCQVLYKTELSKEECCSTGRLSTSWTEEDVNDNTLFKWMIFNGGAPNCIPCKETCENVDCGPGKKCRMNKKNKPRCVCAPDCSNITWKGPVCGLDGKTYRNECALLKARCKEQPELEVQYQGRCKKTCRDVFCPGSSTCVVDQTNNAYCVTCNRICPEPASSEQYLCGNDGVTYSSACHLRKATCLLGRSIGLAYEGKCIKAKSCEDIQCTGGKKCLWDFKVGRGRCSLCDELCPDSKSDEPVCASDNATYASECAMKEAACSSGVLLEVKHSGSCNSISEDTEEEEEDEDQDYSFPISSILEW
# [6] = biological target: Fibroblast growth factor 2 (Homo sapiens) (UniProt P09038); experiment: FGF2 binders on small-molecule microarrays, primary screen, biochemical, small-molecule microarray, 635/667 nm fluorescence (AID 1133); conditions: small-molecule microarray binding, FGF2, fluorescence 635/667; higher = more signal
# Fibroblast growth factor 2 (Homo sapiens), sequence (P09038 whole entry, looked up): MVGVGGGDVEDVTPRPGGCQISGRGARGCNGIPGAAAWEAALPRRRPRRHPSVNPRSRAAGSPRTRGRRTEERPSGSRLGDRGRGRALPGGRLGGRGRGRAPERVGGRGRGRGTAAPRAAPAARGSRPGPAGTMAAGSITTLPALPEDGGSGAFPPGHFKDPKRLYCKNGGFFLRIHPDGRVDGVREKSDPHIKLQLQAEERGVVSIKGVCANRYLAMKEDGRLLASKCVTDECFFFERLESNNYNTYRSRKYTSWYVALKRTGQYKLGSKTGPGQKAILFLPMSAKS
# [7] = mitochondrial membrane potential change in A549 cells, profiling panel, cell-based, JC-1 fluorescence, basal, 24 h, 100 nL (AID 1138); conditions: higher = more signal;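 further: A549 lung adenocarcinoma cells under basal conditions with no added stimulus; test concentration not given here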
# [8] = test system: Lefty1; experiment: Lefty1 binders on small-molecule microarrays, primary screen, biochemical, small-molecule microarray, 635/667 nm fluorescence (AID 1139); conditions: small-molecule microarray binding, fluorescence 635/667; higher = more signal
# [9] = test system: wheat germ agglutinin (Triticum aestivum), Alexa647-labelled; experiment: wheat germ agglutinin binders on compound microarrays, profiling panel, artefact control for SMM control-protein annotation, biochemical, small-molecule microarray, 635/667 nm fluorescence (AID 1140); conditions: WGA-A647 binding, 635 nm fluorescence, higher = more signal;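 further: score merges 667 nm feature emission with signal to noise over triplicate slides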
# [10] = biological target: Luciferin 4-monooxygenase (Photinus pyralis) (UniProt P08659); experiment: firefly luciferase enzyme inhibitors, primary screen, biochemical, luminescence, purified enzyme, 2006 set (AID 1141); conditions: SteadyGlo luminescence, 30 min, higher = more signal, called active from +8 up or from −8 down;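 further: cell-free assay with purified firefly luciferase at 100 ng per well in PBS; test concentration not given here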
# Luciferin 4-monooxygenase (Photinus pyralis), sequence (P08659 whole entry, looked up): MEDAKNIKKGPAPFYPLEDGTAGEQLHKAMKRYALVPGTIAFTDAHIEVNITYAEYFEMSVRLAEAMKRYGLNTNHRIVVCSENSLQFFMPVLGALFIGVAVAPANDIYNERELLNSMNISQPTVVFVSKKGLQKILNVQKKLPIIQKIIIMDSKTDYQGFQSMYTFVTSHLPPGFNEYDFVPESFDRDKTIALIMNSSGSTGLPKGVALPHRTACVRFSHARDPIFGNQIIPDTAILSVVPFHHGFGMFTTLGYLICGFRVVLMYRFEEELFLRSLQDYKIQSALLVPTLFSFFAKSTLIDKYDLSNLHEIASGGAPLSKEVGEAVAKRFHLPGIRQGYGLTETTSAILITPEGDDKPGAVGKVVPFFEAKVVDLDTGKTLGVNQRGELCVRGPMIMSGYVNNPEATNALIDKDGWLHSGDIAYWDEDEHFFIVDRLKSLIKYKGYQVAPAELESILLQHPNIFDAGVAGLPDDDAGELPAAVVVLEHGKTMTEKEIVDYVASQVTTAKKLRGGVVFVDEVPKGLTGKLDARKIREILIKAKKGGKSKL
# [11] = test system: Wnt5a (protein binding on small-molecule microarray); experiment: Wnt5a binders on small-molecule microarray, primary screen, biophysical, 635/667 nm fluorescence (AID 1142); conditions: 635 nm fluorescence, higher = more signal;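 further: fluorescence read at 667 nm with signal to noise per printed feature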
# [12] = cell viability in Huh7 cells, primary screen, cytotoxicity control for HCV replication inhibitor project, CellTiter-Glo luminescence, basal, 48 h (AID 1143); conditions: Huh7 HCV replicon, higher = more signal, called active from +8 up or from −8 down;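 further: Huh7 hepatoma cells carrying a hepatitis C replication reporter with no stimulus; test concentration not given here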
# [13] = P. aeruginosa biofilm formation inhibitors, primary screen, PAO1 strain, BacTiter-Glo luminescence, LB-PBS (AID 1144); conditions: 12 h, higher = more signal
# [14] = CREB reporter modulators without forskolin, primary screen, cell-based, PC12, CRE-LacZ reporter, unstimulated (AID 1145); conditions: no forskolin, luminescence, 4.5 h, higher = more signal, called active from +8 up or from −8 down
# [15] = CREB reporter modulators under forskolin, primary screen, cell-based, PC12, CRE-LacZ reporter, forskolin-stimulated (AID 1146); conditions: luminescence, 4.5 h, higher = more signal, called active from +8 up or from −8 down;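 further: PC12 cells with 6xCRE LacZ reporter stimulated by forskolin 10 µM; beta-galactosidase reporter signal reflecting CREB driven transcription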
# [16] = biological target: Streptavidin (Streptomyces avidinii) (UniProt P22629); experiment: streptavidin binders on small-molecule microarray, primary screen, artefact control for SMM compound annotation, biophysical, 635/667 nm fluorescence (AID 1147); conditions: streptavidin binding, higher = more signal;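 further: signal reflects streptavidin binding to arrayed compounds as a control protein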
# Streptavidin (Streptomyces avidinii), sequence (P22629 whole entry, looked up): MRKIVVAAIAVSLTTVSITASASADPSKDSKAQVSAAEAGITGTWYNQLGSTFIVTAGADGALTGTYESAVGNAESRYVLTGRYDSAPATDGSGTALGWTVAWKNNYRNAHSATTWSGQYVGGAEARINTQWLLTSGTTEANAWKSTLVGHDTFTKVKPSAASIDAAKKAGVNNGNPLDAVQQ
# [17] = small-molecule binders of probe aInhba, primary screen, biochemical, small-molecule microarray, 635/667 nm fluorescence (AID 1148); conditions: higher = more signal;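 further: score merges 667nm spot fluorescence with signal-to-noise for antibody binding to printed compounds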
# [18] = biological target: Torsin-1A (Homo sapiens) (UniProt O14656); experiment: torsin A binders from cell lysate, primary screen, small-molecule microarray, wild-type, 635/667 nm (AID 1149); conditions: COS7 hTOR1A-WT lysate, 635 nm fluorescence, higher = more signal
# Torsin-1A (Homo sapiens), sequence (O14656 whole entry, looked up): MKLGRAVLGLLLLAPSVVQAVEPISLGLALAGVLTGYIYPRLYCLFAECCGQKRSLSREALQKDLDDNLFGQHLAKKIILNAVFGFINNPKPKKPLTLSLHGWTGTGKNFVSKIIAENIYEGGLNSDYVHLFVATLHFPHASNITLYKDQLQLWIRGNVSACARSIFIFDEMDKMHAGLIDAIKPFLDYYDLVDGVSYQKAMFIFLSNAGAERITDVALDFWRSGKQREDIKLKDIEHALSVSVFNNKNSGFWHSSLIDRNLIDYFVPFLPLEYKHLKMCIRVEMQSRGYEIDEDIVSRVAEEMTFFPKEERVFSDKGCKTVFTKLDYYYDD
# [19] = biological target: Torsin-1A (Homo sapiens) (UniProt O14656); experiment: small-molecule binders of mutant TOR1A in lysate, primary screen, cell lysate, small-molecule microarray, COS7 lysate, 635/667 nm fluorescence (AID 1150); conditions: COS7 hTOR1A mutant lysate, 635 nm fluorescence, higher = more signal;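 further: score pools 667 nm emission and signal to noise measuring lysate protein binding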
# [20] = test system: Sonic hedgehog protein (Shh); experiment: small-molecule binders of Shh protein, primary screen, biochemical, small-molecule microarray, 635/667 nm fluorescence (AID 1151); conditions: small-molecule microarray binding, 635 nm fluorescence; higher = more signal;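 further: Shh protein binding to compounds spotted on small-molecule microarray slides; score combines spot fluorescence intensity with signal-to-noise across triplicate slides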
SMILES,composite z-score [1],composite z-score [2],composite z-score [3],composite z-score [4],composite z-score [5],composite z-score [6],z-score [7],composite z-score [8],composite z-score [9],z-score [10],composite z-score [11],z-score [12],z-score [13],z-score [14],z-score [15],composite z-score [16],composite z-score [17],composite z-score [18],composite z-score [19],composite z-score [20]
CC(C)C(=C=CC[C@@H](O)c1ccccc1OCCO)C[C@@H](O)COCc1ccccc1,-0.0424,0.42,-0.0011,0.807,1.28,1.45,1.88,0.435,0.288,-2.5 (inactive),0.679,-5.62 (inactive),0.173 (inactive),18.5 (active),-0.762 (inactive),0.235,0.15,0.636,1.1,1.98
CC=CC(O)C1C=CC2C(=O)N(C)C(=O)C2N1Nc1ccc([N+](=O)[O-])cc1[N+](=O)[O-] (stereo not given),2.66,-0.935,0.247,-1.22,-0.0096,-0.582,0.533,0.0657,-0.0025,-0.419 (inactive),-0.449,1.01 (inactive),-0.658 (inactive),-0.136 (inactive),0.71 (inactive),-0.118,-0.128,0.316,-0.297,-0.144
COC(=O)[C@@]1(Cc2ccc(OC)cc2)[C@H]2c3cc(C(=O)N(C)C)n(Cc4ccccc4)c3C[C@H]2CN1C(=O)c1ccccc1,3.25,1.14,0.649,-0.228,-0.0192,-0.825,2.63,-0.244,0.578,0.84 (inactive),-0.0424,-3.07 (inactive),-0.784 (inactive),-0.764 (inactive),0.592 (inactive),0.707,0.0882,-0.0982,0.14,-1.21
O=C1NC(=O)C2C1C=CC(C(O)c1ccc(Br)cc1)N2Nc1ccccn1 (stereo not given),1.32,0.173,0.231,0.995,0.426,0.657,0.631,-0.162,0.806,-1.52 (inactive),0.336,-0.0358 (inactive),-1.45 (inactive),-0.322 (inactive),0.521 (inactive),0.363,0.126,0.196,0.301,-0.248
CCOC(=O)[C@H]1C/C=C/C[C@H](C(=O)OCC)C(=O)O[C@H]2[C@@H](OC)O[C@H](CO)[C@@H](OC(=O)CCc3ccccc3)[C@@H]2OC1=O,0.522,-0.267,-0.542,0.0772,-0.502,-0.924,3.06,-0.172,-0.185,0.418 (inactive),-0.581,-1.31 (inactive),-1.28 (inactive),-0.475 (inactive),-0.0955 (inactive),-0.345,0.788,-0.407,-0.532,-0.0617
C=C[C@@H](COC(C)=O)NS(=O)(=O)c1ccc(Br)cc1,0.188,0.374,0.0776,0.156,0.635,0.617,-0.367,0.283,0.428,-0.823 (inactive),-0.0143,-2.37 (inactive),-0.446 (inactive),0.904 (inactive),0.344 (inactive),0.0981,-0.0589,0.825,0.357,-0.0658
CN(C)C(=O)[C@@]1(Cc2ccccc2N=[N+]=[N-])COC(c2ccc(OCCCO)cc2)=N1,0.869,1.22,0.947,1,1.32,1.76,1.76,-0.349,0.51,-3.71 (inactive),0.932,-2.68 (inactive),0.618 (inactive),0.942 (inactive),0.646 (inactive),0.726,-0.0171,0.425,0.837,-0.215
C=C(CCCC)C(=O)CC[C@@H](OC(=O)c1ccccc1-c1ccccc1C(=O)O)c1cccc(OCCO)c1,-0.0724,0.53,0.113,0.834,1.43,1.56,0.317,1.68,-0.0168,-2.33 (inactive),0.137,-0.854 (inactive),0.194 (inactive),3.31 (inactive),8.69 (active),-0.6,-0.231,0.604,0.561,1.68
COCCCNC(=O)[C@@]1(Sc2ccc(C)cc2)CC(=O)N(Cc2cc(C(F)(F)F)cc(C(F)(F)F)c2)[C@@H]1c1ccc(CO)cc1,1.79,0.566,0.813,0.248,1.06,0.686,0.727,1.25,-0.271,-0.363 (inactive),0.0054,-0.418 (inactive),0.126 (inactive),0.506 (inactive),-1.15 (inactive),0.072,0.0111,1.27,0.389,1.68
COc1c(C)cc(-c2cc3c(c(Cc4ccccc4)n2)[Si](C(C)C)(C(C)C)OC3)cc1C,0.0134,-0.006,0.212,0.0295,0.308,0.0273,0.0666,0.708,-0.063,0.674 (inactive),0.0025,0.428 (inactive),0.602 (inactive),-0.0848 (inactive),-0.47 (inactive),0.169,-0.128,-0.0914,-0.105,0.513
CC(C)(C)OC(=O)CC[C@]1(C(=O)O)N=C(c2ccc(OCCCO)cc2)O[C@H]1c1ccccc1CN=[N+]=[N-],0.401,0.251,-0.171,-0.0709,0.467,0.13,0.902,-0.482,0.393,-2.06 (inactive),0.108,0.109 (inactive),0.618 (inactive),-1.09 (inactive),-1.7 (inactive),-0.247,0.0074,-0.61,-0.13,-0.533
C=CCC(OC(C)=O)[C@@H]1[C@@H](N(Cc2ccc(-c3ccccc3)cc2)C(=O)c2cccc3ccccc23)c2cc(OCCCO)ccc2N1C(=O)Cc1ccc2ccccc2c1 (stereo not given in full),0.23,-0.0083,-0.0525,-0.545,0.295,-0.327,0.31,0.191,0.605,-0.105 (inactive),-0.195,-1.31 (inactive),0.457 (inactive),0.423 (inactive),-0.481 (inactive),-0.0695,-0.17,0.0517,0.12,0.39
CCCNC(=O)[C@@]1(c2ccc([N+](=O)[O-])cc2)CC(=O)N(C2CCCCC2)[C@@H]1c1ccc(CO)cc1I,2.18,0.949,0.178,0.34,1.21,1.52,1.4,1.01,1.1,-0.424 (inactive),1.01,-4.24 (inactive),-0.326 (inactive),-0.682 (inactive),1.18 (inactive),0.277,0.306,0.224,0.451,1.85
CCOC(=O)C1=CC[C@@H](c2ccccc2)N(S(=O)(=O)c2ccc(C)cc2)C1,-0.416,0.968,0.478,-0.364,0.736,-0.103,0.747,-0.34,0.564,0.731 (inactive),0.0639,-2.28 (inactive),0.84 (inactive),0.229 (inactive),0.368 (inactive),0.342,0.0633,0.303,0.17,-0.474
C[N+](C)(C)CCCC[C@@H]1NC(=O)[C@@H]2C[C@H](C(=O)O)[C@H](c3ccc(O)cc3)N2C1=O,-0.613,-1.65,-0.975,-1.21,-0.493,-0.27,-0.264,0.0501,0.213,-0.516 (inactive),-0.535,0.462 (inactive),-0.771 (inactive),0.0043 (inactive),0.563 (inactive),-1.08,-0.103,-1.07,-0.909,-0.0334
C=CC[C@@H](OC(=O)Nc1ccc(OC)cc1)c1ccc(OCCO)cc1,-0.662,-0.646,-0.676,-3,-0.787,-1.6,-0.371,-0.999,-0.262,-5.18 (inactive),-1.2,-2.05 (inactive),-0.542 (inactive),1.29 (inactive),0.0646 (inactive),-1.21,-0.237,-3.71,-3,-0.49
C[C@]1(C(=O)NC2CC2)c2ccccc2C(=O)N(Cc2ccc(OC(F)(F)F)cc2)[C@H]1c1ccc(CO)cc1,-0.725,0.722,0.576,-0.796,-0.239,0.0672,1,-0.858,-1.5,0.371 (inactive),-0.0135,-0.0474 (inactive),0.244 (inactive),1.64 (inactive),-0.103 (inactive),-0.825,0.152,0.398,0.398,-0.379
CC(C)N1CC=CC23O[C@@H]4C=CCOC(=O)[C@@H]4[C@H]2C(=O)N(C(C)CO)[C@@H]3C1=O (stereo not given in full),-0.221,-0.915,-0.202,-0.179,-0.901,-0.678,-0.374,-0.941,-0.158,0.169 (inactive),-0.517,0.394 (inactive),0.995 (inactive),-0.619 (inactive),-0.544 (inactive),-0.23,-0.161,-1.33,-1.43,-0.753
C=C(CCCC)/C(=C/C[C@@H](OC(C)=O)c1ccc(CO)o1)c1cc(C(=O)OC)ccc1OC,0.746,0.961,0.506,0.715,1.33,1.17,0.522,1.22,0.454,-2.87 (inactive),0.259,0.0294 (inactive),-0.504 (inactive),3.68 (inactive),2.34 (inactive),0.498,-0.0405,0.436,0.371,2.15
